Screen size: about 16,000 compounds; about 5,800 (36%) were called active. Inconclusive results (about 23%) are left out. The call rests on the fitted dose curve; in most records, active means well fitted curve in the direction sought with a large enough effect; inconclusive means small, poorly fitted or top-dose-only effect, or effect the other way; inactive means no such curve, though single readings can be large or run the other way. The list shows a part of the results.
target: Cytochrome P450 2C19 (Homo sapiens) (UniProt P33261); assay: Cytochrome panel assay with activity outcomes; settings: recombinant CYP, pro-luciferin dealkylation, luminescence, p450-cyp2c19; series mostly up to 57.1 µM
Sequence (P33261 whole entry, looked up): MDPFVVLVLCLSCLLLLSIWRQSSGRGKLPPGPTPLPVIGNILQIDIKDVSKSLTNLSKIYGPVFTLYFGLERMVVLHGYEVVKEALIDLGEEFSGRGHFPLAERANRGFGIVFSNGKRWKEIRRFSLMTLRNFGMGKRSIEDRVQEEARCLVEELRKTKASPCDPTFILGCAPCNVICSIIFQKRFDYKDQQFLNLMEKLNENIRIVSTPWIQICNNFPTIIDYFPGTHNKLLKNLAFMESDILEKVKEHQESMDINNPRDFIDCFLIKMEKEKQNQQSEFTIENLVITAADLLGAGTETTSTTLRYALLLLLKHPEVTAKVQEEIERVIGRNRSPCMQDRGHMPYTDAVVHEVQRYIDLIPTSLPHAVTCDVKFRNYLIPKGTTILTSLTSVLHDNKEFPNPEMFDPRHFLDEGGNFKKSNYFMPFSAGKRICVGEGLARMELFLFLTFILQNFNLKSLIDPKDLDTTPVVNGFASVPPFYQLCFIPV
On the % scale 0 is the no-effect control and ±100 the full control effect.

Row | Compound | AC50 | activity, negative = inhibition
1 | COCCNc1ncnc2ccc(-c3ccccc3C(F)(F)F)cc12 | 6.31 µM (active) | –
2 | O=c1c(Cl)c(N2CCN(S(=O)(=O)c3ccc(F)cc3)CC2)cnn1-c1cccc(Cl)c1 | 4.47 µM (active) | –
3 | CCc1nnc2sc(-c3ccc(NC(=O)c4ccco4)cc3)nn12 | 28.2 µM (active) | –
4 | COc1cc(OC)c2c(c1Cl)O[C@@]1(C2=O)[C@H](C)CC(=O)C[C@@H]1OC | inactive | –
5 | O[C@@](CCN1CCCCC1)(c1ccccc1)C1CCCCC1 | inactive | –
6 | Cc1c(C)n(C)c2ccc(C(=O)Nc3cccc4ccccc34)cc12 | 3.55 µM (active) | –
7 | CO/N=C(/CNC(=O)c1cccc(Cl)c1)c1ccc(Cl)cc1 | 0.708 µM (active) | –
8 | CC(=O)O[C@@H](C)C[N+](C)(C)C | inactive | –
9 | COc1ccc(NC(=S)Nc2ncccc2C)c(OC)c1 | 3.55 µM (active) | –
10 | Cn1nc(C(F)(F)F)c(C(=O)Nc2ccc(F)cc2F)c1Sc1cccc(C(F)(F)F)c1 | 0.501 µM (active) | –
11 | CC(C)=CCC/C(C)=C/CO/N=C1/C[C@@H](O)[C@@H](O)[C@@H]2[C@@H]3C(=O)N(C4CCCCC4)C(=O)[C@H]3CC[C@H]12 | – | -23.1% [at 11.4 µM] (inactive)
12 | CNCC[C@H](Oc1ccccc1C)c1ccccc1 | inactive | –
13 | CN(C)[C@@H]1C(=O)C(C(N)=O)=C(O)[C@]2(O)C(=O)C3=C(O)c4c(O)ccc(Cl)c4[C@H](O)[C@H]3C[C@@H]12 | inactive | –
14 | C[N+](C)(C)CCCCCNCC12CC3CC(CC(C3)C1)C2 | inactive | –
15 | COc1cc(C(=O)N2CCN(C(=O)c3ccccc3)CC2)cc(OC)c1OC | inactive | –
16 | COc1ccc2nc(SCC(=O)c3ccco3)[nH]c2c1 | 14.1 µM (active) | –
17 | COc1ccc2c(c1)c(CC(=O)OCC(=O)O)c(C)n2C(=O)c1ccc(Cl)cc1 | inactive | –
18 | CCc1cc2c(nc1CC)CCN(CC/C(C)=N/OCC[C@@H]1C=C[C@H](OC(C)=O)[C@H](COC(C)=O)O1)C2 | – | 7.29% [at 11.4 µM] (inactive)
19 | Cc1ccc(C(=O)COC(=O)CNC(=O)Cc2ccccc2)cc1[N+](=O)[O-] | inactive | –
20 | O=C(Nc1ccccc1)N1CCCC2(CCN(C(=O)c3cnccn3)CC2)C1 | inactive | –
21 | C1CCc2nnnn2CC1 | inactive | –
22 | Cc1cccc2c1OCC/C2=N\NC(=O)COc1ccccc1 | 3.16 µM (active) | –
23 | CN(C)c1nccc(N(Cc2ccccc2)Cc2ccccc2)c1C#N | 4.47 µM (active) | –
24 | CCOC(=O)N1CCN(C(=O)CNS(=O)(=O)c2cccs2)CC1 | 8.91 µM (active) | –
25 | CCCN1C(=O)/C(=C/c2ccc(C)s2)SC1=Nc1ccc(OC)cc1 | 11.2 µM (active) | –
26 | COc1cccc(-c2cncnc2NCc2ccccc2)c1 | 1.58 µM (active) | –

Row | Compound | AC50 | activity, negative = inhibition
27 | CCOC(=O)c1cnc2c(cnn2CC)c1NN=C(C)C | inactive | –
28 | CC(C)c1ccc(N2C(=O)CC(Sc3nc4ccccc4o3)C2=O)cc1 (centres undefined) | 1.78 µM (active) | –
29 | O=c1[nH]c(=O)n(Cc2ccco2)c2c1C(C(F)(F)F)(C(F)(F)F)N=C(CCC1CCCCC1)N2 | inactive | –
30 | C=CC[C@@H]1C=C[C@H](Oc2ccc(C)cc2)[C@H](COC(=O)NCc2cccc3ccccc23)O1 | 1.26 µM (active) | –
31 | CCNc1ncc2nc(CCc3ccccc3)c(=O)n(Cc3cccc(OC)c3)c2n1 | 6.31 µM (active) | –
32 | CNC(=S)NNC(=O)c1sccc1OCc1ccc(C)cc1 | 5.01 µM (active) | –
33 | O=C1Nc2ccc([N+](=O)[O-])cc2C1(O)N1CCCCCC1 (centres undefined) | 10 µM (active) | –
34 | COCC(=O)N/N=C/c1ccc(Sc2nc3ccccc3s2)o1 | 14.1 µM (active) | –
35 | CCOC(=O)N/N=C1/C[C@@H](O)[C@@H](O)[C@@H]2[C@@H]3C(=O)N(CC)C(=O)[C@H]3CC[C@@H]12 | – | 25.5% [at 11.4 µM] (inactive)
36 | CCOC(=O)N1CCN(C(=O)C(CC)n2nc(C)c3sc4ccccc4c3c2=O)CC1 (centres undefined) | 20 µM (active) | –
37 | CN1CCN(CN2C(=O)C3C4C=CC(C3C2=O)C2C3C(=O)N(CN5CCN(C)CC5)C(=O)C3C42)CC1 (centres undefined) | – | 27.4% [at 11.4 µM] (inactive)
38 | O=C1c2ccccc2C(=O)N1CCCCN(C(=O)c1cccc([N+](=O)[O-])c1)c1ccc(Cl)cc1 | 3.16 µM (active) | –
39 | Clc1ccc(-c2noc(CN3CCCCC3)n2)cc1 | 1.58 µM (active) | –
40 | COc1cccc(Nc2ncc3nc(-c4ccccc4)c(=O)n(C)c3n2)c1 | inactive | –
41 | COC(=O)N/N=C\C=C\c1ccc2c(c1)OCO2 | inactive | –
42 | CN=C1S/C(=C\c2ccc(Sc3ccc(Cl)cc3)o2)C(=O)N1C | inactive | –
43 | C[C@@H]1/C=C\CC(=O)OC[C@H]2O[C@@H](C=C[C@@H]2O)[C@H](C)/C=C\CC(=O)OC[C@H]2O[C@H]1C=C[C@@H]2O | – | -20.1% [at 11.4 µM] (inactive)
44 | Cc1cccc(CSCCNC(=O)c2ccc(N(C)S(=O)(=O)c3ccccc3)cc2)c1 | 1.12 µM (active) | –
45 | Cn1c(=O)c2c(nc(N3CCN(c4ccccn4)CC3)n2Cc2ccccc2Cl)n(C)c1=O | 3.16 µM (active) | –
46 | CC(C)CN1CCC2(CC1)CCN(C(=O)c1cccn1C)CC2 | inactive | –
47 | Cn1cnc2c(NCc3ccccc3)nc(NCCO)nc21 | inactive | –
48 | O=C(Nc1ccc(Cl)cc1)OCCn1nnnc1C(c1ccccc1Cl)N1CCOCC1 (centres undefined) | 3.98 µM (active) | –
49 | CCOC(=O)CNc1c(-c2ccccc2)nc2ccc(Cl)cn12 | 5.01 µM (active) | –
50 | CCOC(=O)c1ccc(S(=O)(=O)N2CCN(C)CC2)cc1 | inactive | –
51 | COc1cccc(Cn2c(=O)c(-c3cccs3)nc3cnc(Nc4cccc(OC)c4)nc32)c1 | inactive | –
52 | O=C(O)[C@@H]1C[C@@H](C(=O)O)N1 | 25.1 µM (active) | –

Row | Compound | AC50 | activity, negative = inhibition
53 | COc1ccc(NC(=O)NCc2cccn2C)c(OC)c1 | 6.31 µM (active) | –
54 | COCCNC(=O)[C@H](C)[C@@H]1C[C@@]1(C)[C@@H](NC(=O)OCc1ccccc1)c1ccccc1 | 3.16 µM (active) | –
55 | O=C(NC12CC3CC(CC(C3)C1)C2)c1ccc(COc2ccc(Cl)cc2[N+](=O)[O-])o1 | 3.55 µM (active) | –
56 | CC[N+](CC)(CC)CC(=O)Nc1c(C)cccc1C | inactive | –
57 | Cc1cc(=Nc2ccc3c(c2)c(N)cc(C)[n+]3C)nc(N)n1C | – | 35.5% [at 11.4 µM] (inactive)
58 | OC[C@@H]1O[C@@H](n2cnc3c(NC4CCCC4)ncnc32)[C@@H](O)[C@H]1O | inactive | –
59 | CC(C)CN1CCCC2(CCN(C(=O)c3cccn3C)CC2)C1 | inactive | –
60 | C[C@H](N)C(=O)O | inactive | –
61 | CN(Cc1cc(Cl)cc(Cl)c1O)Cc1c(O)ccc2ccccc12 | 1.26 µM (active) | –
62 | Nc1ccc(S(=O)(=O)c2ccc(NC(=O)c3cccnc3)cc2)cc1 | – | 3.12% [at 11.4 µM] (inactive)
63 | O=C(C1CCN(S(=O)(=O)c2cccc3nsnc23)CC1)N1CCCc2ccccc21 | 2 µM (active) | –
64 | COC(=O)c1cc(=O)[nH]c(=O)[nH]1 | – | 23% [at 11.4 µM] (inactive)
65 | CN1CCCC2(CCN(C(=O)c3cccn3C)CC2)C1 | inactive | –
66 | CN(C(=S)NC(=O)c1ccccc1Br)C1CCCCC1 | 7.94 µM (active) | –
67 | Cn1c(=O)c(-c2ccccc2)nc2cnc(Oc3ccccc3)nc21 | inactive | –
68 | FC(F)(F)c1nnc2c(Sc3ccc(Cl)cc3)nc3ccccc3n12 | inactive | –
69 | COC(=O)CNC(=O)CN1C(=O)N(c2ccc(Cl)cc2)C(N(O)C(=O)Nc2ccc(Cl)cc2)C1(C)C (centres undefined) | 14.1 µM (active) | –
70 | O=C(c1ccco1)N1CCC2(CC1)CN(C(c1ccccc1)c1ccccc1)C2 | inactive | –
71 | CC(C)OC(=O)C(CC(=O)O)N1CCOCC1 (centres undefined) | inactive | –
72 | COc1ncc2nc(-c3cccs3)c(=O)n(CCC#N)c2n1 | inactive | –
73 | CC(=O)NNC(=O)CCC(=O)Nc1ccccc1 | inactive | –
74 | c1cc(-c2sc(-c3ccncc3)c(-c3ccncc3)c2-c2ccncc2)ccn1 | 1.58 µM (active) | –
75 | Cn1cccc1C(=O)N1CCC2(CC1)CCN(c1ccccn1)CC2 | inactive | –
76 | COc1ccccc1OCCCOc1ccc([N+](=O)[O-])cc1Cl | 0.316 µM (active) | –
77 | CCOC(=O)N1CCN(C(=O)CNCc2cccs2)CC1 | inactive | –
78 | C[N+](C)([O-])CCC=C1c2ccccc2CCc2ccccc21 | 0.398 µM (active) | –

Row | Compound | AC50 | activity, negative = inhibition
79 | CC(C)NC[C@@H](O)COc1ccc(CCOCC2CC2)cc1 | inactive | –
80 | O=C1NC(O)=NC1(c1ccccc1)c1ccccc1 | inactive | –
81 | Cc1cc(C)c2c(-n3cccc3)n[nH]c2n1 | 5.01 µM (active) | –
82 | Cc1ccc(-n2nc3c(c2NC(=O)c2cccs2)CSC3)cc1 | 7.94 µM (active) | –
83 | O=C(Nc1ccccc1)N1CCCC2(CCN(C(=O)c3ccco3)CC2)C1 | inactive | –
84 | O=C(c1ccccc1)c1nc2ccccc2n(CCCn2c(=O)c(C(=O)c3ccccc3)nc3ccccc32)c1=O | 1 µM (active) | –
85 | CCCC[C@@H]1C[C@H]1C(NC(=O)c1ccco1)c1ccc(-c2ccccc2)cc1 (some centres undefined) | 25.1 µM (active) | –
86 | CN=C(NC#N)NCCSC[C@H]1N=CN=C1C | inactive | –
87 | CC(C)N1CCN(c2ccc(OC[C@@H]3CO[C@@](Cn4cncn4)(c4ccc(Cl)cc4Cl)O3)cc2)CC1 | inactive | –
88 | CCOc1cc(CC(=O)N[C@@H](CC(C)C)c2ccccc2N2CCCCC2)ccc1C(=O)O | – | 18.6% [at 25.6 µM] (inactive)
89 | CCOC(=O)c1c(NC(=O)Cn2nc([N+](=O)[O-])c(Br)c2C)sc2c1CCC(C)C2 (centres undefined) | 8.91 µM (active) | –
90 | CCOc1ccc2nc(N3CCCCCC3)sc2c1 | 3.98 µM (active) | –
91 | CCCSc1nc(C)cc(C)c1C(N)=O | inactive | –
92 | CC[C@H]1C(=O)OC[C@H]1Cc1cncn1C | inactive | –
93 | CN1CCC2(CC1)CCN(S(=O)(=O)c1ccccc1)CC2 | inactive | –
94 | Cc1cc2cc3c(cc2nc1SCC(=O)Nc1c(C)cccc1C)CCC3 | 3.55 µM (active) | –
95 | COc1ccc(-c2ccc(=N)n(CCCC(=O)O)n2)cc1 | 0.158 µM (active) | –
96 | CCc1ccc(N(C(=O)c2ccoc2C)C(C(=O)NC2CCCC2)c2ccc(OC)cc2)cc1 (centres undefined) | 14.1 µM (active) | –
97 | CNc1nc(-c2ccccc2C)nc2ccccc12 | 10 µM (active) | –
98 | O=C1SC(c2ccccc2)=C/C1=C\N1CCCCC1 | 2 µM (active) | –
99 | CSc1nc(C)c(CCOC(=O)c2ccccc2)c(=O)[nH]1 | 15.8 µM (active) | –
100 | NCC[C@H](N)C(=O)O | – | -4.53% [at 11.4 µM] (inactive)
101 | C[C@@H]1CCC[C@H](C)N1NC(=O)c1ccc(Cl)c(S(N)(=O)=O)c1 | inactive | –
102 | COc1ccc(-c2nc3cnc(N(C)C)nc3n(C[C@H]3CCCO3)c2=O)cc1 | inactive | –
103 | CCOc1ccc(-c2nn(-c3ccccc3)cc2/C=C(\C#N)S(=O)(=O)c2ccccc2)cc1C | inactive | –
104 | COc1ccc2[nH]cc(CCNc3ncnc4ccc(-c5ccc6c(c5)OCO6)cc34)c2c1 | 1.58 µM (active) | –

— PubChem BioAssay AID1851 (National Center for Advancing Translational Sciences (NCATS), 2009)
